Laboratory results: PubChem BioAssay (NCI)
Compounds without any hit were thinned out: in the full panel of roughly 79,000, 15% have a hit. Cut-off read from the data, not from the text of the source: active = growth inhibition above about 70%; inactive = the rest.

Key:
[1] = NCI Yeast Anticancer Drug Screen. Data for the rad50 strain (AID 155);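 note: 0% = growth of vehicle-only cultures of the same strain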; details: S. cerevisiae rad50 strain growth inhibition; at 50.0 µM; active compounds read high
Outline: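 Readout: growth inhibition relative to vehicle-treated cultures. Compound exposure was carried out in a genetically defined yeast strain deficient in DNA damage repair.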

[2] = NCI Yeast Anticancer Drug Screen. Data for the mec2-1 strain (AID 157); details: S. cerevisiae mec2-1 strain, at 50.0 µM, active compounds read high
Outline: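 mec2-1 yeast strain, carrying an alteration in DNA damage repair or cell cycle control, was exposed to compounds; growth inhibition was measured relative to vehicle-treated controls.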

[3] = NCI Yeast Anticancer Drug Screen. Data for the sgs1 mgt1 strain (AID 161);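 note: 0% = growth of cultures given vehicle only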; details: S. cerevisiae sgs1 mgt1 strain, at 50.0 µM, active compounds read high
Outline: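 This yeast growth screen uses a strain with defined DNA-repair lesions; compound-treated growth is compared with vehicle-treated growth.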

[4] = NCI Yeast Anticancer Drug Screen. Data for the cln2 rad14 strain (AID 165);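 note: 0% = growth equal to vehicle treated cultures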; details: S. cerevisiae cln2 rad14 strain, at 50.0 µM, active compounds read high
Outline: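 Yeast carrying cln2 and rad14 alterations (cell cycle control and DNA damage repair) were exposed to compounds. Growth inhibition was measured against vehicle-treated controls.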

[5] = NCI Yeast Anticancer Drug Screen. Data for the bub3 strain (AID 167); details: S. cerevisiae bub3 mutant strain, at 50.0 µM, active compounds read high
Outline: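 Readout: yeast growth inhibition, expressed relative to vehicle-only wells. The test organism is a mutant strain from a panel with lesions in DNA repair or checkpoint genes.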

[6] = NCI Yeast Anticancer Drug Screen. Data for the mlh1 rad18 strain (AID 175); details: S. cerevisiae mlh1 rad18 strain growth inhibition; at 50.0 µM; active compounds read high
Outline: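 Growth inhibition of the yeast strain was measured after compound exposure and expressed relative to vehicle-treated controls. The strain carries defined defects in DNA damage repair.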

Measured: growth inhibition

CC(C)(C)OC(=O)NNC(=O)c1ccc([N+](=O)[O-])cc1
inactive: [1] 17.2% | [2] -9.8% | [3] -2.5% | [4] 30.6% | [5] 3.75% | [6] 5.8%

C/C(=N\NC(=O)CC(=O)N(C(=O)c1ccccc1Cl)c1ccc(C)cc1)c1ccc(Cl)cc1
inactive: [1] -0.5% | [2] -8.95% | [3] -25.4% | [4] -15.8% | [5] -4.25% | [6] -6.1%

CC(=O)Nc1nc(C)c(CCCOc2ccc([N+](=O)[O-])cc2)c(Cl)n1
inactive: [1] 1.65% | [2] 11.4% | [3] 4% | [4] 1.4% | [5] 27.1% | [6] 12.2%

O=C(CC(=O)N(C(=O)c1ccccc1)c1ccc(Cl)cc1)N/N=C\c1cc(N=Nc2ccccc2Cl)ccc1O
inactive: [1] -13.8% | [2] -10.1% | [3] 14.8% | [4] 15.2% | [5] -21.4% | [6] 9.1%

CCCCCC(=O)OCCCc1ccccc1
inactive: [1] 28.9% | [2] 2.9% | [3] -0.3% | [4] -12.9% | [5] 19.4% | [6] -6.8%

CC(C)CC(NC(=O)OC(C)(C)C)C(=O)O (stereo not given)
inactive: [1] -44.6% | [2] -51.7% | [3] -9.6% | [4] 14.6% | [5] -29.2% | [6] -16.9%

Cc1cc2[nH]c(=O)n(C3OC(CO)C(O)C3O)c2cc1C (stereo not given)
inactive: [1] -15.2% | [2] 19.1% | [3] 2.4% | [4] -33.2% | [5] -7.6% | [6] -4.4%

CCC(O)(c1ccccc1)C(OC)c1ccccc1 (stereo not given)
inactive: [1] 15.3% | [2] 5.35% | [3] 14.5% | [4] 7.25% | [5] -0.35% | [6] 21.1%

CNCC(OCCc1ccccc1)c1ccc(O)c(O)c1 (stereo not given)
inactive: [1] 5.85% | [2] -1.9% | [3] 36% | [4] -0.95% | [5] -12.6% | [6] 21.4%

OC(c1ccccc1)(c1ccccc1)C(O)(c1ccccc1)c1ccccc1
inactive: [1] 4.3% | [2] 6.25% | [3] 19.5% | [4] -16.2% | [5] -3.35% | [6] 33.4%

COc1ccccc1C1c2cc3c(cc2OC(O)(CO)C1C(=O)O)OCO3 (stereo not given) (tested in a mixture with another compound)
inactive: [1] -18.4% | [2] -22.7% | [3] -15.3% | [4] -14% | [5] -20.6% | [6] -3.15%

c1ccc(N=C2NNC(=Nc3ccccc3)NN2)cc1
inactive: [1] -17.9% | [2] 2.2% | [3] 5.4% | [4] 1.85% | [5] 3.35% | [6] 7.65%

Cn1c(=O)c2[nH]c([N+](=O)[O-])nc2n(C)c1=O
inactive: [1] 23.4% | [2] -10% | [3] -0.3% | [4] 13.6% | [5] -20.1% | [6] 25.8%

O=C(O)CC12C3C4C5C3C1C5C42 (stereo not given)
inactive: [1] 24.1% | [2] 17.1% | [3] 15.2% | [4] 8.5% | [5] 47.9% | [6] 26.6%

CN1CCCC(C(=O)O)(c2ccccc2)CC1 (stereo not given)
inactive: [1] -17.3% | [2] -5.95% | [3] -19.2% | [4] -35.2% | [5] -14.7% | [6] -24.1%

CC1CCC(C(=O)O)CC1 (stereo not given)
inactive: [1] -16.9% | [2] -9% | [3] -2% | [4] 21.8% | [5] -0.85% | [6] -14.2%

CCC(=N\NC(=S)NC)/C(C)=N\NC(=S)NC
inactive: [1] -8.3% | [2] -6.4% | [3] -6.5% | [4] -36.1% | [5] 9.1% | [6] -14.2%

O=C(O)c1ccc2ccccc2c1C(=O)c1ccc(F)cc1
inactive: [1] 10.1% | [2] -1.6% | [3] 17.9% | [4] 18.3% | [5] 20.3% | [6] 3.1%

COc1ccc(NC(=O)Nc2ccc(SC)cc2)c(Cl)c1
inactive: [1] 0.75% | [2] 5.6% | [3] -2.8% | [4] -13.9% | [5] 19.5% | [6] 20.9%

CC#CCCCC1(C)CCNC1=S (stereo not given)
inactive: [1] 13.8% | [2] 10.2% | [3] 30.5% | [4] 21.9% | [5] 0.8% | [6] 24.6%
